Mtb UGM inh – Mtb UDP-galactopyranose mutase inhibition. P9WIQ1. purified UGM, fluorescence polarization probe displacement. inhibition, % at 10 µM. hit rate 0.06% among 320,000; in the data active = inhibition above about 10%, passing the limit was not always enough
GDH-TPI counter-1 – inhibits GDH-TPI coupling enzymes, artifact for Mtb FBA screen; hit rate 1.2% among 360,000; GDH-TPI coupled enzyme counterscreen, NADH absorbance; inhibition, % at 4.8 µM; in the data active = inhibition above about 30%
Mtb bLac sens – beta-lactam sensitization of Mtb H37Rv; M. tuberculosis H37Rv growth with meropenem, percent inhibition; inhibition, % at 25 µM; hit rate 0.27% among 330,000; AID 434955; call rule not given here;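 also: growth measured after seven days incubation then overnight dye step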
Rv3671c protease – inhibits the M. tuberculosis serine protease Rv3671c; hit rate 0.048% among 320,000; inhibition, % at 5.96 µM; AID 2606; in the data active = inhibition above about 38%;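 also: extracellular domain of Rv3671c used as enzyme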
Target sequence (P9WHR9 whole entry, looked up, the tested form may be a part): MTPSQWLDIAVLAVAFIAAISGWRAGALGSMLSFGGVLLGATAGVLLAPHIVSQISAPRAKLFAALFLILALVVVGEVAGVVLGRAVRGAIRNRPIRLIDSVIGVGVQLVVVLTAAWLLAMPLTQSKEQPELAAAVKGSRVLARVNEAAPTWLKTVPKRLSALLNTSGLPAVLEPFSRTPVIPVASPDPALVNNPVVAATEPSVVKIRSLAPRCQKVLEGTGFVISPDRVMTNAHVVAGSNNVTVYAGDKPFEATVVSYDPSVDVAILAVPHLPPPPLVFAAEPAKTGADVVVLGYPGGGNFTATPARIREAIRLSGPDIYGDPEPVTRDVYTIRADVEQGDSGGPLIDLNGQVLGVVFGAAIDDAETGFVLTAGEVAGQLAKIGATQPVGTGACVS
FBA Mtb inh – inhibitors of M. tuberculosis fructose-bisphosphate aldolase. hit rate 2.3% among 360,000. inhibition, % at 1 µM. purified M. tuberculosis FBA, fluorescence read-out
Mtb FBA confirm – confirmation of M. tuberculosis fructose-bisphosphate aldolase inhibitors. shares compounds with FBA Mtb inh. purified M. tuberculosis FBA, fluorescence read-out. inhibition, % at 1 µM. hit rate 78% among 5,600. AID 651616
GDH-TPI counter-2 – inhibits GDH-TPI coupling enzymes, flagging Mtb FBA hits. hit rate 81% among 5,600. shares compounds with FBA Mtb inh. GDH-TPI coupled enzyme counterscreen, fluorescence. inhibition, % at 1 µM; in the data active = inhibition above about 10%
GDH-TPI dose – GDH-TPI dose response counter-screen for Mtb FBA; IC50, µM; hit rate 79% among 170; GDH-TPI coupled enzyme assay, fluorescence, artifact counterscreen; AID 652145; shares compounds with FBA Mtb inh; call rule not given here
Each line names hits and unclear results; the compound was inactive in the other large screens (follow-up assays come after a bar, where shown). A selection: hits, their analogues and other compounds. The true share with any hit is near 3.5%. Rule as the data show it, unless noted: active = inhibition above about 27%; inactive = the rest.

COc1ccc(N(CC(=O)Nc2cccc(C(C)=O)c2)S(=O)(=O)c2ccc(NC(C)=O)cc2)cc1	none (no result: Rv3671c protease)
N#Cc1c(-c2ccc(Br)cc2)cc(-c2cccnc2)nc1N	FBA Mtb inh 29 | Mtb FBA confirm inactive | GDH-TPI counter-2 inactive | GDH-TPI dose inactive
C(=C\c1nccc2c1[nH]c1ccccc12)/c1ccccc1	FBA Mtb inh 91 | Mtb FBA confirm inactive | GDH-TPI counter-2 inactive | GDH-TPI dose 1.1
COc1ccc(-c2nnc(-c3cccnc3)o2)cc1	FBA Mtb inh 82.9 | Mtb FBA confirm 154.2 | GDH-TPI counter-2 126.3
COc1ccc(-c2cc3nc(-c4ccccc4)cc(N4CCC(O)CC4)n3n2)cc1	FBA Mtb inh 79.7 | Mtb FBA confirm 39.0 | GDH-TPI counter-2 27.0
CCOC(=O)C1CCN(C(=O)CN2C(=O)c3cccnc3Oc3ccccc32)CC1	Mtb bLac sens inconclusive
O=C1c2ccccc2C(=O)N1c1nc2nccc(-c3ccccc3)n2n1	FBA Mtb inh 32 | Mtb FBA confirm 31 | GDH-TPI counter-2 35
CCCn1cc(S(=O)(=O)c2ccccc2)c(=O)c2cc(CC)ccc21	Mtb bLac sens inconclusive
CCOc1ccc2oc(C(=O)OCC(=O)N3CCCC(C)C3)c(C)c2c1 (configuration not stated)	FBA Mtb inh 48.5 | Mtb FBA confirm 94.8 | GDH-TPI counter-2 78.2
COc1ccc(S(=O)(=O)N2CCN(Cc3ccc(OC)c(OC)c3)CC2)cc1	FBA Mtb inh 29 | Mtb FBA confirm 40 | GDH-TPI counter-2 42
O=C(CSc1nc2ccccc2o1)c1cc2ccccc2oc1=O	FBA Mtb inh 55 | Mtb FBA confirm inactive | GDH-TPI counter-2 inactive | GDH-TPI dose inactive
CNc1oc(-c2ccc(OCc3ccccc3)cc2)nc1C#N	FBA Mtb inh 74 | Mtb FBA confirm 84 | GDH-TPI counter-2 70
COc1ccc2c(c1)CCc1cnc(N)nc1-2	FBA Mtb inh 106 | Mtb FBA confirm inactive | GDH-TPI counter-2 inactive
COc1cc2c3c([nH]c2cc1F)C(=O)NCC3	FBA Mtb inh 102 | Mtb FBA confirm 71 | GDH-TPI counter-2 46
CN(C)CCNc1oc(-c2cccc(Cl)c2)nc1C#N	FBA Mtb inh 57 | Mtb FBA confirm inactive | GDH-TPI counter-2 11
COC(=O)[C@]1(C)N[C@H](c2ccc(-c3ccc(OC)cc3)cc2)[C@@H]2C(=O)N(C)C(=O)[C@@H]21	none
C1=C[C@H]2CC[C@@H]1N(c1ccccc1)O2	none (no result: Mtb UGM inh, Mtb bLac sens, Rv3671c protease)
C=CCn1c(SCC(=O)Nc2ccc(N3CCOCC3)cc2)nnc1-c1ccco1	none
Cc1cc(OC(C)C(=O)NCc2cccnc2)c2c(C)cc(=O)oc2c1 (configuration not stated)	FBA Mtb inh 108 | Mtb FBA confirm active | GDH-TPI counter-2 active
COc1ccccc1CC(=O)Nc1ccc(-c2nnc(-c3ccco3)o2)cc1	FBA Mtb inh 83 | Mtb FBA confirm 51 | GDH-TPI counter-2 42
Cc1ccc2cc3cc(C(=O)NCCCN4CCCCCC4)oc3nc2c1	FBA Mtb inh 75 | Mtb FBA confirm 97 | GDH-TPI counter-2 47
COc1ccc(-c2cc(C(F)F)n3ncc(C(=O)N4CCc5ccccc5C4)c3n2)cc1	FBA Mtb inh 30 | Mtb FBA confirm 83 | GDH-TPI counter-2 76
COc1ccccc1CNc1nc(Oc2cccc(F)c2)c2sccc2n1	none (no result: Mtb UGM inh, Mtb bLac sens, Rv3671c protease)
Cc1ccc(Cn2ccc(O)c(Cc3ccccc3)c2=O)cc1	none
CCOC(=O)COc1nc2c(c(-c3ccco3)c1C#N)CCc1ccccc1-2	FBA Mtb inh 30 | Mtb FBA confirm inactive | GDH-TPI counter-2 14
COc1cccc(C(=O)N2CCN=C2SC)c1	none
CCOc1cccc2cc(-c3csc(NC(=O)CCC(=O)NCCCN4CCC(C)CC4)n3)c(=O)oc12	none (no result: GDH-TPI counter-1, FBA Mtb inh)
Cc1ccc(-c2nnc(-c3cccnc3)o2)cc1	none
O=c1c2c(nc3cc(-c4ccccc4)[nH]n13)CCC2	FBA Mtb inh 44 | Mtb FBA confirm 111 | GDH-TPI counter-2 98
O=C(NC1CCS(=O)(=O)C1)c1cc2c(=O)n3ccccc3nc2n1Cc1ccccc1 (configuration not stated)	FBA Mtb inh 102 (no result: Mtb UGM inh, Mtb bLac sens, Rv3671c protease) | Mtb FBA confirm active | GDH-TPI counter-2 196
COc1cc2c(cc1OC)-c1nnc(-c3ccco3)n1C1(CCCC1)C2	FBA Mtb inh 47 | Mtb FBA confirm 108 | GDH-TPI counter-2 84
COc1ccccc1CCNC(=O)CCn1c(=O)c2cccn2c2ccc(F)cc21	none
COc1ccccc1NC(=O)C(C)N1C(=O)c2ccccc2C1=O (configuration not stated)	none
COc1ccc(-c2cc(C(=O)N/N=C(\C)c3cccnc3)c3cc(C)ccc3n2)cc1OC	none
CCCCn1c(NC(=O)c2ccco2)c(C(=O)OCC)c2nc3ccccc3nc21	FBA Mtb inh 79.8 | Mtb FBA confirm inactive | GDH-TPI counter-2 inactive
CSCC[C@H](NC(=O)N1CCn2c1nc1ccccc12)C(=O)N1CCCCC1	none
Fc1cccc(-c2cc3nc(-c4ccccc4)cc(N4CCC5(CC4)OCCO5)n3n2)c1	FBA Mtb inh 53 | Mtb FBA confirm inactive | GDH-TPI counter-2 inactive
CCOc1ccc(Nc2ccc(N)c(S(=O)(=O)O)c2)cc1	none (no result: Mtb UGM inh, Mtb bLac sens, Rv3671c protease)
CCc1cccc2c(C(=O)C(F)(F)F)cn(CC(=O)N3CCOCC3)c12	none
Cc1nc2ccccc2c2nc(N)nn12	none
O=C(CSc1nccc(=O)[nH]1)NC1CCCC1	none
N#Cc1nc(-c2ccccc2)oc1NCCCn1ccnc1	FBA Mtb inh 100 | Mtb FBA confirm 139 | GDH-TPI counter-2 89
N=C1/C(=C/c2ccc(Br)o2)C(=O)N=C2SC(CC(=O)N3CCCC3)=NN12	none
CS(=O)(=O)c1ccc(Cl)c(C(=O)NC2CCSc3ccccc32)c1 (configuration not stated)	FBA Mtb inh 63.8 | Mtb FBA confirm inactive | GDH-TPI counter-2 inactive
Cc1cc(=O)oc2cc(OCC(=O)NCCCN3CCOCC3)ccc12	none
C/C=C(\C)CN1CCC(Oc2cccc(C(=O)NCc3ccccn3)c2)CC1	none
C/C(N)=C(/C#N)C(=O)COC(=O)c1cccc2ccccc12	FBA Mtb inh 27.7 | Mtb FBA confirm 73.3 | GDH-TPI counter-2 54.5
Cn1nc(-c2ccc(Cl)cc2)c2cc(C(=O)NCCN3CCOCC3)sc21	FBA Mtb inh 33.7 | Mtb FBA confirm 40.6 | GDH-TPI counter-2 26.3
COc1ccc(C2(c3ccc(OC)cc3)NC(=O)N(CC(=O)NC3CCCC3)C2=O)cc1	none
Cc1ccc(F)cc1-c1nc(NCC2CC2)nc2ccsc12	FBA Mtb inh 46.4 (no result: Mtb UGM inh, Mtb bLac sens, Rv3671c protease) | Mtb FBA confirm 70.5 | GDH-TPI counter-2 56.4

Source: PubChem (several laboratories)
